Sampled rows, rich in hits. Any-hit rate of the full collection: about 3.5%.
MITF inh: inhibitors of human MITF | O75030 | AlphaScreen MITF homodimerization, bead proximity signal | AID 1259374 | 650,000 tested, 0.91% active | inhibition, % at 2.6 µM; in the data active = inhibition above about 50%;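 note: 0% = vehicle wells with protein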
GPR151 ag: activators of human GPR151. 650,000 tested, 1% active. PathHunter beta-arrestin GPR151 cells, luminescence. activation, % at 11.2 µM. Q8TDV0; in the data active = activation above about 4.9%;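 note: 0% = median of compound wells and 100% = cells with positive control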
Target sequence (Q8TDV0 whole entry, looked up): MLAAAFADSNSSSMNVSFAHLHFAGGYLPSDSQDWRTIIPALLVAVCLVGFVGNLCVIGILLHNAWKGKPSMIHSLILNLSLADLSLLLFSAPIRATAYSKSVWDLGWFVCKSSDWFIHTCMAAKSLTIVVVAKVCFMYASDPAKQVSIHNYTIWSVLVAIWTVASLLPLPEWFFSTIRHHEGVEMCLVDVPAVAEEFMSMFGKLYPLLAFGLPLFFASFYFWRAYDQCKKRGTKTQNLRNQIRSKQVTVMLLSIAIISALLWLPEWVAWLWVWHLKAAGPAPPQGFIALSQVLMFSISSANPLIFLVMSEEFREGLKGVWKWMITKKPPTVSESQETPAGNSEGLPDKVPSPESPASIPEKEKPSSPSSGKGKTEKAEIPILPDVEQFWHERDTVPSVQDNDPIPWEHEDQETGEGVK
TEAD-YAP block: TEAD-YAP interaction inhibition | HEK-TIYL cells, TEAD-Gal4/YAP UAS-luciferase luminescence | inhibition, % at 9.12 µM | 640,000 tested, 1.4% active; in the data active = inhibition above about 32%;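 note: 0% = median of test compound wells and 100% = reference inhibitor wells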
FBW7 activator: human FBW7 E3 ligase activation, primary screen; Q969H0; AlphaScreen FBW7–phospho-cyclin E peptide binding, activator screen; normalized activity (activation), % at 26.1 µM; 650,000 tested, 0.13% active; in the data active = normalized activity above about 1.9%;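 note: purified mutant Fbw7 with reduced substrate affinity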
The depositor's hits bear a star.

`CC1=C(C(=O)OCc2ccc3c(c2)OCO3)C(c2ccc(Cl)cc2)NC(=O)N1` (stereo unspecified) gave MITF inh 11.0, GPR151 ag -0.4, TEAD-YAP block 76.9* and FBW7 activator 0.0.
`COc1cccc(-n2cc(C(=O)Nc3cccc(C(C)=O)c3)c3ccccc3c2=O)c1` gave MITF inh -13.6, GPR151 ag -1.1, TEAD-YAP block 16.4 and FBW7 activator -0.1.
N=C1/C(=C\c2ccc(SCc3ccco3)o2)C(=O)N=C2SC(N3CCOCC3)=NN12 was read as MITF inh 62.1*, GPR151 ag 1.0, TEAD-YAP block -0.6 and FBW7 activator -0.4.
`CNC(=O)c1cncnc1Nc1cc(NC(=O)Cc2ccc(OC)cc2)ncc1C(F)(F)F` gave MITF inh 7.1, GPR151 ag 1.1, TEAD-YAP block 54.0* and FBW7 activator -0.1.
`OCC1(Cc2cccc(Cl)c2)CCCN(Cc2ccccn2)C1` (stereo unspecified) gave MITF inh 1.2, GPR151 ag -1.0, TEAD-YAP block -1.5 and FBW7 activator -0.2.
`CCc1ccc(C(=O)/C=C/Nc2ccc(O)cc2)cc1` gave MITF inh 1.4, GPR151 ag 1.1, TEAD-YAP block 2.2 and FBW7 activator -0.5.
Screening COC(=O)c1ccc2c(c1)C(=O)/C(=C/c1ccccc1OC)O2 returned MITF inh -2.2, GPR151 ag 1.7, TEAD-YAP block -2.7 and FBW7 activator 0.1.
`Cc1ccc(N/C(=N/S(=O)(=O)c2ccccc2)c2ccccc2)cc1` gave MITF inh 9.0, GPR151 ag 1.2, TEAD-YAP block 43.7* and FBW7 activator 0.3.
`OC1(c2ccc(OC(F)F)cc2)CSC(=Nc2cccnc2)N1C1CC1` (stereo unspecified) gave MITF inh 19.9, GPR151 ag 0.4, TEAD-YAP block 42.1* and FBW7 activator -0.1.
Screening O=C1Cc2cc(S(=O)(=O)N3CCN(c4ccccc4F)CC3)cc3c2N1CCC3 returned MITF inh -1.3, GPR151 ag -0.7, TEAD-YAP block 4.1 and FBW7 activator -0.2.
Screening CC(=O)C/C(=N/NC(N)=S)C(F)(F)F returned MITF inh -5.1, GPR151 ag -0.2, TEAD-YAP block 54.8* and FBW7 activator -0.1.
Screening Cc1c2oc3c(C)ccc(C(=O)C4CCCCO4)c3nc-2c(C(=O)C2CCCCO2)c(N)c1=O (stereo unspecified) returned MITF inh 12.5, GPR151 ag 1.6, TEAD-YAP block 96.0* and FBW7 activator -0.2.
COc1cccc(-c2nc3sc4c(c3c(=O)n2Cc2ccccc2F)CCCC4)c1 was read as MITF inh 6.3, GPR151 ag -0.7, TEAD-YAP block 32.3* and FBW7 activator 0.2.
`COc1cccc(C2=NN3C(C2)c2cccc(OC)c2OC3c2cc(OC)c(OC)c(OC)c2)c1` (stereo unspecified) gave MITF inh 2.7, GPR151 ag -1.1, TEAD-YAP block 32.3* and FBW7 activator 0.0.
O=C1N/C(=N\S(=O)(=O)c2ccccc2)S/C1=C/c1cccnc1 was read as MITF inh -6.5, GPR151 ag 0.0, TEAD-YAP block 6.3 and FBW7 activator -0.1.
For O=C(CCl)Nc1ccc(N2CCCCC2)cc1 the results were MITF inh -13.2, GPR151 ag 1.7, TEAD-YAP block 14.8 and FBW7 activator 0.2.
CCOC(=O)C1=C(C)Nc2ncnn2C1c1ccc([N+](=O)[O-])cc1 (stereo unspecified) was read as MITF inh 9.8, GPR151 ag -1.8, TEAD-YAP block 2.1 and FBW7 activator 1.1.
`CC1=NN(C(=S)c2ccccc2)C(C)(O)C12CC2` (stereo unspecified) gave MITF inh 1.6, GPR151 ag -3.2, TEAD-YAP block 33.0* and FBW7 activator -0.1.
For COc1ccc(S(=O)(=O)Oc2cc(C=O)ccc2OC)cc1 the results were MITF inh 9.1, GPR151 ag 0.2, TEAD-YAP block 50.3* and FBW7 activator 0.2.
CCOC(=O)N1CCc2c(sc(NC(=O)c3ccc(S(=O)(=O)N(C)c4ccccc4)cc3)c2C(=O)OC)C1 was read as MITF inh 16.6, GPR151 ag 0.6, TEAD-YAP block -1.7 and FBW7 activator 0.1.
For CCOc1ccccc1C(=O)N/N=C/c1cc([N+](=O)[O-])cc(OC)c1O the results were MITF inh -13.8, GPR151 ag -0.5, TEAD-YAP block -5.6 and FBW7 activator -0.2.
For CC(C)C(=O)N1CCN(Cc2ccccc2F)C[C@@H]1C(C)C the results were MITF inh 9.1, GPR151 ag 0.1, TEAD-YAP block 3.9 and FBW7 activator -0.1.
Screening COC(=O)C1=C(NC(=O)c2cc([N+](=O)[O-])ccc2Cl)CCS1 returned MITF inh -1.0, GPR151 ag 0.1, TEAD-YAP block -7.9 and FBW7 activator 0.1.
`CN(C)CCNC(=O)c1cc2c(Cl)nc3ccccc3c2s1` gave MITF inh 17.8, GPR151 ag -2.4, TEAD-YAP block 54.9* and FBW7 activator 0.3.
`COc1ccc(NC(=O)COc2ccccc2C(C)(C)C)cc1OC` gave MITF inh 6.6, GPR151 ag 2.6, TEAD-YAP block 43.1* and FBW7 activator 0.1.
Screening Cc1ccc2nc(C)c(C(=O)NN=C3CCCCCC3)n2c1 returned MITF inh -5.1, GPR151 ag 1.1, TEAD-YAP block 57.6* and FBW7 activator 0.0.
For O=C(CN1CCN(Cc2ccc(Cl)cc2)C1=O)NCc1ccccc1 the results were MITF inh -4.2, GPR151 ag -0.3, TEAD-YAP block -0.8 and FBW7 activator -0.2.
For CCN1C/C(=C\c2cccn2C)C(=O)/C(=C/c2cccn2C)C1 the results were MITF inh 11.3, GPR151 ag 0.5, TEAD-YAP block 0.7 and FBW7 activator -0.1.
`COc1ccc(Cl)cc1N1C(=O)C2CCCN2C1c1ccccc1` (stereo unspecified) gave MITF inh 5.7, GPR151 ag 0.6, TEAD-YAP block 2.5 and FBW7 activator 0.8.
Screening COc1ccc(NC(=O)c2cc3ccc(O)cc3oc2=Nc2ccc(C(=O)O)cc2)cc1 returned MITF inh 6.3, GPR151 ag -4.1, TEAD-YAP block 36.2* and FBW7 activator 0.0.
`CC(C)NC(=O)CC(=O)N/N=C/c1cccc(O)c1` gave MITF inh -0.6, GPR151 ag -0.2, TEAD-YAP block -1.9 and FBW7 activator 0.3.
For CCc1ccc(Nc2nnc(-c3cc4ccc(O)cc4oc3=O)s2)cc1 the results were MITF inh -1.2, GPR151 ag 1.7, TEAD-YAP block 34.3* and FBW7 activator 0.3.
`COC(=O)C1=C(N)N(c2ccccc2F)C2=C(C(=O)CC(C)(C)C2)C1c1ccc(OC)cc1` (stereo unspecified) gave MITF inh -5.0, GPR151 ag 0.0, TEAD-YAP block -8.9 and FBW7 activator -0.1.
`CC(C)n1cnc2c(NC3CCN(Cc4ccccc4)CC3)nc(-c3ccc(C(=O)NC4CC4)cc3)nc21` gave MITF inh 1.2, GPR151 ag 1.9, TEAD-YAP block 51.6* and FBW7 activator -0.1.
CCn1nc2c3c(C)c(C)sc3nc(C(C)C)n2c1=O was read as MITF inh 4.7, GPR151 ag 1.8, TEAD-YAP block 6.3 and FBW7 activator -0.1.
`Cc1ccc(-n2ncc3c(N4CCOCC4)ncnc32)c(C)c1` gave MITF inh 0.3, GPR151 ag 0.7, TEAD-YAP block 58.2* and FBW7 activator -0.2.

Screening data as filed in PubChem.
